This is an account of results in ChEMBL document CHEMBL4808148, “HDAC6 screening dataset using tau-based substrate in an enzymatic assay yields selective inhibitors and activators” (2021).

Structures are written as SMILES. The campaign covered roughly 5,600 compounds. About 390 (7%) showed an effect of 50% or more. What follows is part of a selection rich in strong results, with near analogues and random picks from the rest.

This experiment addresses T1, Protein deacetylase HDAC6 (Homo sapiens) (UniProt Q9UBN7).
T1 sequence (whole entry): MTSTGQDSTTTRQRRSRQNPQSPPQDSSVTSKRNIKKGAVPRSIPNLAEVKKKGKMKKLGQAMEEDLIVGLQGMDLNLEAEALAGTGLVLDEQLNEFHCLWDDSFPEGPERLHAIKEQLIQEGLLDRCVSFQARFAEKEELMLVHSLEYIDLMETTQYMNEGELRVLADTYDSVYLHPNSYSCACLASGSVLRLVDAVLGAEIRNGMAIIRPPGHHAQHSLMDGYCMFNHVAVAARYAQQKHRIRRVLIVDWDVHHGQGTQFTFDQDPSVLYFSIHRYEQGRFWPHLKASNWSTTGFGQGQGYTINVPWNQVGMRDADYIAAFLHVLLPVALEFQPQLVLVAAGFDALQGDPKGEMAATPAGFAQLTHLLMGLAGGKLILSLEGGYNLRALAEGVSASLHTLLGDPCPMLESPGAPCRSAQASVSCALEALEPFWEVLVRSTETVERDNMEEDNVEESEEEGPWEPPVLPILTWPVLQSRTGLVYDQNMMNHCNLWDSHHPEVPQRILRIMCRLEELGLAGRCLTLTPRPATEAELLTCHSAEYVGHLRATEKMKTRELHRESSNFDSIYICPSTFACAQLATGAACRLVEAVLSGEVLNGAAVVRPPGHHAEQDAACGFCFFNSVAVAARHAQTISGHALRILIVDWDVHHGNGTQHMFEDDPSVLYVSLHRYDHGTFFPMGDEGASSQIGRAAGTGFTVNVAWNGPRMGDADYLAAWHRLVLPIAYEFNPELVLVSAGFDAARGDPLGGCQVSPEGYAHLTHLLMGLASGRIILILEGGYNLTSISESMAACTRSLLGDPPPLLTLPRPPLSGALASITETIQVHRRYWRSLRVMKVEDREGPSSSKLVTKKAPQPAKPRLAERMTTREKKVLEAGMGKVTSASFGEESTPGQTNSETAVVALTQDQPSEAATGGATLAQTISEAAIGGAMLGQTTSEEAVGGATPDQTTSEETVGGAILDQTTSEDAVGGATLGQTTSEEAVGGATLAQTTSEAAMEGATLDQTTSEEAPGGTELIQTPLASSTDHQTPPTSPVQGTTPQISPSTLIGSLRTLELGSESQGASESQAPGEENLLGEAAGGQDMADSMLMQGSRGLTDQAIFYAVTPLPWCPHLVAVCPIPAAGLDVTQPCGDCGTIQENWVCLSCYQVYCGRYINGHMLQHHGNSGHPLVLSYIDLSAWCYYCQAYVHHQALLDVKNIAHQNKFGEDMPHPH
To be noted: at 10 µM.
Regarding `O=C1NC(O)CCN1[C@@H]1O[C@H](CO)[C@@H](O)[C@H]1O` (some centres undefined), the inhibition was determined as 15.9%.
`O=c1c2c[nH]c3ccccc3c-2nn1-c1ccc(Cl)cc1`: the inhibition came to 97.1%.
With `Cc1[nH]c(/C=C2\C(=O)Nc3cc(-c4ccccc4)ccc32)c(C)c1CCC(=O)O` the figure was 95.2%; with `CCOC(=O)C(=O)Nc1cccc(OC)c1C(N)=O`, 24.8%; with `C[C@]12CCC(=O)C[C@@H]1CC[C@@H]1[C@@H]2CC[C@]2(C)[C@@H](O)CC[C@@H]12`, 6.85%.
Consider `Brc1cc2c(cc1[C@@H]1Nc3ccccc3[C@@H]3C=CC[C@@H]31)OCO2.Brc1cc2c(cc1[C@H]1Nc3ccccc3[C@H]3C=CC[C@H]31)OCO2`, for which the inhibition amounted to 2.38%.
As for `CCc1noc(C)c1-c1[nH]c2ccccc2c1C(O)CN(C)C` (centres undefined), the inhibition amounted to 3.93%.
Then `Fc1ccc(C(c2ccccc2)(c2ccccc2F)n2ccnc2)cc1` (centres undefined), with -9.89%; and `O=C1NC(=O)/C(=C\c2ccc(-c3ccc(F)cc3)o2)S1`, with 60.3%; and `CC(C)(C)C(=O)OCC(=O)[C@H]1CC[C@H]2[C@@H]3CCC4=CC(=O)CC[C@]4(C)[C@H]3CC[C@]12C`, with 23.8%.
Consider `CC(=O)O[C@H]1C[C@@H]2CC[C@@H]3[C@H](CC[C@@]4(C)[C@H]3C[C@H](N3CC[N+](C)(C)CC3)[C@@H]4OC(C)=O)[C@@]2(C)C[C@@H]1N1CC[N+](C)(C)CC1`, for which the inhibition was found to be -3.02%.
Then `CCCC(=O)c1cc(F)ccc1OCC(O)CNC(C)(C)C` (centres undefined), with -1.16%.
Then `CCOC(=O)c1ccc(N(C)c2csc(-c3ccccc3)n2)cc1`, with 30.7%.
Turning to `NC(=S)N/N=C/c1ccncc1`, the inhibition is 22.9%.
As to `O=C(Nc1ccc(S(=O)(=O)C(F)(F)F)cc1)C1=CCN(c2ncccc2C(F)(F)F)CC1`, the inhibition turned out to be 8.48%.
With `Cc1nc[nH]c1CCN` the figure was 0.18%.
Then `Cc1ncc(C[n+]2csc(CCOP(=O)(O)OP(=O)(O)O)c2C)c(N)n1`, with 37.8%.
With `C[N+]1(CC2CC2)[C@@H]2C[C@@H](OC(=O)[C@H](CO)c3ccccc3)C[C@H]1[C@@H]1O[C@@H]12` (some centres undefined) the figure was -9.14%; with `CN(C)CCCSc1ccccc1NC(=O)/C=C/c1ccccc1`, 97.2%; with `C=CC(=O)N1CCC[C@@H](n2c(=O)n(-c3ccc(Oc4ccccc4)cc3)c3c(N)ncnc32)C1`, 9.93%.
In the case of `CCN(CC)CCNC(=O)c1ccccc1I`, the inhibition is 13.2%.
In the case of `CC(CC(c1ccccc1)c1ccccc1)NC(C)(C)C` (centres undefined), the inhibition came out at 13.9%.
Then `COC(=O)N1CC[C@@H]2[C@H]1CCC[C@@]2(O)C#Cc1cccc(C)c1`, with 29.3%; and `NC(=S)N/N=C/c1coc2ccccc2c1=O`, with 54.7%; and `CN1CCN(c2cccc3[nH]c(=O)oc23)CC1`, with 26.1%.
With `CCN1C[C@H](C)n2c(c(O)c3c(=O)n(Cc4ccc(F)c(Cl)c4)nc(C(=O)NC)c32)C1=O` the figure was 19.2%; with `C=C1C(=O)O[C@@H]2[C@H]3C(C)=CC[C@@]34O[C@@]4(C)CC[C@@H]12`, 51%; with `O=C(Oc1ccccc1)c1ccccc1O`, 77.2%.
Then `CCC(C)c1ccc(NC(=O)Cn2cnc3c2c(=O)n(C)c(=O)n3C)cc1` (centres undefined), with 18.1%; and `CCOc1nc2c(N)ncnc2n1CC`, with 7.36%.
Turning to `CNC1CC(c2ccc(Cl)c(Cl)c2)c2ccccc21` (centres undefined), the inhibition is 30.3%.
Then `CC[n+]1c(-c2ccccc2)c2cc(N)ccc2c2ccc(N)cc21`, with 2.78%; and `Cc1cnc(Nc2ccc(F)cc2Cl)nc1-c1c[nH]c(C(=O)N[C@H](CO)c2cccc(Cl)c2)c1`, with 54.4%.
Then `COc1ccc2nc3ccc(Cl)cc3c(SCCCN)c2c1`, with 31.8%; and `COc1cc([C@@H]2c3cc4c(cc3[C@@H](O[C@@H]3O[C@@H]5CO[C@@H](C)O[C@H]5[C@H](O)[C@H]3O)[C@H]3COC(=O)[C@H]23)OCO4)cc(OC)c1OP(=O)(O)O`, with 5.48%.
With `CCCCC(F)(F)[C@@]1(O)CC[C@H]2[C@@H](CC(=O)[C@@H]2CCCCCCC(=O)O)O1` the figure was 26.8%; with `C[C@H](CCC(=O)O)[C@H]1CC[C@H]2[C@@H]3[C@@H](O)C[C@@H]4C[C@H](O)CC[C@]4(C)[C@H]3CC[C@]12C`, 62.8%.
On to `CC(=O)N[C@H]1[C@@H](OC(C)C)O[C@H](COC(C)=O)[C@@H](OC(C)=O)[C@@H]1OC(C)=O`, for which the inhibition was determined as -0.18%.
Then `C[S+](CC[C@H](N)C(=O)[O-])C[C@H]1O[C@@H](n2cnc3c(N)ncnc32)[C@H](O)[C@@H]1O` (some centres undefined), with 5.35%; and `CC1(O)C(O)C(CO)OC1n1ccc(N)nc1=O` (centres undefined), with 50.8%.
With `O=C(NC1(c2ccccc2)CC1)c1c(CN2CCC(N3CCCCC3)CC2)c(-c2cccc(C(F)(F)F)c2)nc2cc(Br)ccc12` the figure was 35.2%; with `CCNC(=O)[C@@H]1CCCN1C(=O)[C@H](CCCNC(=N)N)NC(=O)[C@H](CC(C)C)NC(=O)[C@@H](C)NC(=O)[C@H](Cc1ccc(O)cc1)NC(=O)[C@H](CO)NC(=O)[C@H](Cc1c[nH]c2ccccc12)NC(=O)[C@H](Cc1cnc[nH]1)NC(=O)[C@@H]1CCC(=O)N1`, 41.1%; with `CN1C(=O)N(c2ccc(C#N)c(C(F)(F)F)c2)C(=O)[C@]1(CO)c1ccccc1`, 40.5%.
On to `COc1cc(C(=O)NCCCCCC(=O)O)cc(OC)c1OC`, for which the inhibition was 0.73%.
